KCC2 mod: modulates chloride dependent transport by human KCC2; B-score of Tl+ flux slope (higher = more flux/activation; lower = inhibition) at 10 µM; KCC2 cells, thallium flux FluoZin-2 fluorescence; Q9H2X9; 190,000 compounds, 2.2% hits; AID 1456;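 active means thallium flux slope and its plate-corrected score both differing from the plate sample mean at a set confidence after two filtering rounds, in either direction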;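 further: slope of fluorescence scaled to starting intensity during 10 to 20 s after thallium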
Cardio protect: protects H9c2 cardiomyocytes from peroxide injury; H2O2 injury protection, ATPLite, 2 h; protection from H2O2 cell death, % at 20 µM; 360,000 compounds, 0.63% hits; AID 588492;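 active means compounds giving at least 50% protection of heart cells from peroxide-induced death in the single-dose screen, raw or plate-pattern-corrected value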;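 further: 0% = DMSO wells with peroxide and 100% = DMSO wells without peroxide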
Efflux pump mplx: inhibitors of Candida antifungal efflux pumps expressed in yeast; inhibition, % at 10 µM; AID 485275; 330,000 compounds, 0.44% hits; S. cerevisiae Candida pump triplex, Nile Red efflux;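 active means plate passing quality check with inhibition over a set limit, or well fluorescence over plate mean plus 4 SD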;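 further: Nile Red retained in pooled yeast measured as flow cytometry median fluorescence; 0% = buffer negative control and 100% = Enniatin B positive control; higher means more Nile Red kept so more efflux inhibition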
PHOSPHO1 block: blocks human PHOSPHO1 phosphatase activity | Q8TCT1 | 290,000 compounds, 1.1% hits | AID 1565 | recombinant PHOSPHO1, absorbance phosphatase assay | inhibition, % at 13.3 µM; in the data active means inhibition above about 60%
Calb FLC: C. albicans growth modulation with fluconazole; C. albicans CaCi-2 (fluconazole-resistant clinical isolate) + fluconazole, Alamar Blue growth, 48 h; growth inhibition, % (test concentration not listed); 300,000 compounds, 0.57% hits;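 active means growth inhibition above about 58% in most replicates, limit read from the data, passing the limit was not always enough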;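 further: all wells also contain fluconazole at 8 µg/ml as a sub-toxic cotreatment; 0% = median of DMSO wells and 100% = median of geldanamycin control wells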
Starred values were filed as active, the others as inactive; i = inactive; · = no result shown. Hits are enriched below; roughly 3.3% of the tested compounds scored in any of these assays.

SMILES	KCC2 mod	Cardio protect	Efflux pump mplx	PHOSPHO1 block	Calb FLC
CCC(C)C(N)C(=O)N1CCCC1C(=O)NC(C(=O)O)C(C)CC (configuration not stated)	·	1.3	·	·	·
O=C(CCCN1C(=O)c2cccc3cccc(c23)C1=O)N1CCN(c2ccccc2O)CC1	-0.152	66.8*	-0.1	-10.5	3.8
Cc1ccccc1OC(C)C(=O)N1CCC(Cc2ccccc2)CC1 (configuration not stated)	·	1.0	0.0	67.8*	4.9
O=C(COC(=O)c1cc(-c2cccnc2)nc2ccccc12)Nc1ccc(F)cc1F	0.264	71.4*	0.5	-13.9	-17.7
Cc1cc(C(=O)Nc2ccc(S(=O)(=O)N3CCCC3)cc2)no1	-0.42	-2.0	0.1	61.5*	-9.4
CCCCCCCCC[n+]1cccc2c3ccccc3ccc21	·	-35.4	0.0	-2.9	3.7
Cc1cccc(N=Cc2cc(Br)cc(Cl)c2O)c1	2.37	53.7*	0.3	-6.8	-6.5
COc1ccc(-c2nc(CS(=O)CC(=O)NC3CCCCCC3)c(C)o2)cc1 (configuration not stated)	·	-7.5	0.0	64.9*	2.1
Cc1ccc(NC(=O)c2cc(=O)c3ccccc3o2)cc1S(=O)(=O)N1CCCCC1	-1	16.1	0.1	-14.0	-0.1
O=C(NCc1n[nH]c(=S)n1-c1ccc(Cl)c(Cl)c1)c1ccc(S(=O)(=O)N2CCCCC2)cc1	·	1.7	0.0	-127.7	-3.8
CCN1/C(=C/C(C)=O)Sc2ccc(OC)cc21	-0.114	-1.4	-0.2	2.3	24.4
O=C(CSc1nc2ccc(Nc3nc(N4CCOCC4)nc(N4CCOCC4)n3)cc2s1)N1CCOCC1	-0.0277	47.9	-0.1	-14.7	8.6
CC(C)c1cc(C(=O)N2CCCC(N3CCN(c4ccc(F)cc4)CC3)C2)n(C)n1 (configuration not stated)	·	-4.4	·	7.5	-11.1
CCCCCCOC1(c2ccccc2)OC(=O)c2ccccc21 (configuration not stated)	1.69	-12.5	0.1	5.4	-12.3
N#CC1=C2N=C(N)c3c(sc4c3CCCCC4)N2C2=C(C(=O)CCC2)C1c1ccccc1 (configuration not stated)	-0.729	25.2	0.5	69.5*	18.9
COc1cc(/C=N/Nc2nc(Nc3ccccc3)nc(-n3nc(C)cc3C)n2)cc(OC)c1OC	-0.213	28.2	0.0	-1.1	7.9
CCCC(C)C(=O)Nc1nc(C)c(-c2csc(Nc3cc(Cl)ccc3C)n2)s1 (configuration not stated)	-0.399	-7.0	0.0	74.3*	0.5
COc1ccc2oc(C(=O)Nc3ccc(N4CCOCC4)cc3)c(C)c2c1	·	55.8*	0.0	·	6.5
CN(C)c1ccc(C(C(=O)NCc2ccccc2)N(Cc2ccco2)C(=O)c2snc(C(N)=O)c2N)cc1 (configuration not stated)	·	77.5*	0.1	-11.5	-7.5
COCC(=O)Nc1cc(=O)n(C)c(=O)n1C	-1.23	-10.8	0.1	13.1	-1.1
CCCCSc1nc(C)cc(SCC(=O)N/N=C/c2cccc(OC)c2O)n1	-0.257	51.5*	-0.2	11.5	-15.6
O=c1oc2ccccc2c(Nc2ccccc2O)c1[N+](=O)[O-]	-1.87	-3.8	0.0	28.1	-10.1
COCC(=O)Nc1nc2n(n1)C(c1ccccc1Cl)CC(c1ccc(OC)cc1)N2 (configuration not stated)	-0.821	-1.5	-0.7	-8.4	110.5*
COc1ccc2[nH]c3c(c2c1)CCN1C(=O)C(CC(=O)NCCCn2ccnc2)C[C@H](C(=O)N2CCCCC2)[C@@]31CCc1ccccc1 (some centres not stated)	·	-3.3	-0.1	·	·
COc1ccc(OC)c(NC(=O)CC2Oc3ccccc3NC2=O)c1 (configuration not stated)	·	-1.6	-0.1	20.3	6.4
SMILES	KCC2 mod	Cardio protect	Efflux pump mplx	PHOSPHO1 block	Calb FLC
CNC(=O)Nc1cc(C(F)(F)F)cc(C(F)(F)F)c1	-0.0623	6.9	0.0	38.6	85.8*
CCOC(=O)c1c(C)oc2c1c(CN1CCN(C(=O)OCC)CC1)c(O)c1ccccc12	i	-21.9	0.0	18.6	8.9
CCNC(=S)Nc1nc2c(cc1C(=O)OCC)CCCC2	40.6*	-16.5	0.1	-7.8	-24.4
Cc1cc(C(=O)N/N=C/c2cc(Br)ccc2OC(=O)c2ccccc2)n[nH]1	·	55.7*	-0.1	10.4	·
NNC(=O)c1oc2nc(-c3ccco3)cc(-c3ccco3)c2c1N	-0.0326	33.2	-0.2	22.5	3.3
CCCC(=O)N(c1ccc2oc(=O)sc2c1)S(=O)(=O)c1ccccc1	·	56.5*	0.0	7.0	4.6
O=C(COc1ccc(F)cc1)N/N=C/c1cccc2cccnc12	·	53.6*	-0.1	35.2	-7.0
CSCCc1nc(SCC(=O)Nc2nnc(C)s2)[nH]c1C	-0.259	9.4	0.0	67.5*	-3.3
CN(C)c1ccc(/C=N\NC(=S)SCN2C(=O)C3CCC(C)(C2=O)C3(C)C)cc1 (configuration not stated)	6.39*	10.0	-0.1	9.2	·
COc1ccc(/C=C(/NC(=O)c2ccccc2)c2nc3ccc(Cl)cc3[nH]2)cc1OC	-0.0193	-4.8	1.3	-2.2	70.2*
CCc1nnc(NC(=O)CSc2nnc(CSc3nc(C)cc(C)n3)o2)s1	·	17.8	-0.1	94.0*	-3.8
COC(=O)c1sccc1NC(=O)CC1C(=O)NCCN1C(=O)c1ccc(F)cc1 (configuration not stated)	0.501	8.1	0.0	7.4	-2.3
Oc1c(C=Nc2cccnc2)sc2ccccc12	-1	1.6	0.0	-17.5	5.8
Cc1ccccc1CSc1nnc(-c2ccco2)n1Cc1ccco1	·	6.2	-0.1	-0.1	46.1
COc1ccc(-c2cc3c(=O)n(CC(=O)Nc4ccc(Cl)cc4)nc(C)n3n2)cc1	·	-0.6	0.0	12.7	15.9
CN(C(=O)COC(=O)c1cnc(Cl)c(Cl)c1)C1CCCCC1	·	0.9	0.3	·	·
Cc1cccc(-n2[nH]c(C)c(C=Nc3ccc4[nH]c(=O)[nH]c4c3)c2=O)c1	0.837	56.3*	-0.2	5.8	3.2
S=c1[nH]cnc2sc(-c3ccccc3)cc12	196*	8.6	-0.1	-5.3	-28.1
Cc1cc(/C(N)=N/OC(=O)c2cccc(Cl)c2)no1	-0.0203	-4.2	-0.1	39.9	0.4
Cc1noc(C)c1COC(=O)COc1ccc2c(C)cc(=O)oc2c1	0.369	60.5*	0.0	-15.4	-9.5
COc1ccccc1NC(=S)NCc1ccco1	0.00298	-9.5	-0.1	61.5*	-1.5
O=C(CN1CCCCC1)Nc1ccccc1Oc1ccccc1	-3.39	-7.7	0.1	1.0	-10.1
COc1ccc(CCNC(=O)CSc2nc3ncccc3[nH]2)c(OC)c1	·	-0.4	-0.1	42.2	-2.4
CSc1ncccc1C(=O)OCC(=O)NC1CCCCC1	·	0.2	0.1	·	·
COC(=O)C1=NN(C(=O)c2cccc(Cl)c2)C(O)(C(C)(C)C)C1 (configuration not stated)	51.4*	36.6	-0.2	-9.8	·
O=C(c1ccc2c(c1)OCO2)N1CCC2(CC1)Oc1ccc(F)cc1C(=O)C21CC(c2cccnc2)=NO1 (configuration not stated)	-0.058	-0.7	0.1	22.1	76.8*
CN(C)C(=O)c1cn(-c2ccccc2)nc1-c1cccs1	1.22	12.0	-0.1	8.5	105.6*
